One assay relates to Staphylococcus aureus. Particulars: Concentration 20 uM; ASSAY_TEST Inhibition of Bacterial Growth; detection method Absorption (OD600); MEDIA CAMHB; plate type 384well; NBS; CORNING #3640; time 18 hr.
The next assay has as its system Escherichia coli. To be noted: Concentration 20 uM; ASSAY_TEST Inhibition of Bacterial Growth; detection method Absorption (OD600); MEDIA CAMHB; plate type 384well; NBS; CORNING #3640; time 18 hr.

Potency and affinity values are given separately.

The values that follow come from ChEMBL document CHEMBL4513141, “CO-ADD screening of NIH (USA) - Clinical Collection” (2021).

As usually defined, the Inhibition is the drop in the measured response relative to a control, in per cent. For the compound `COc1cc([C@@H]2c3cc4c(cc3[C@H](O)[C@H]3COC(=O)[C@H]23)OCO4)cc(OC)c1OC` [PODOFILOX], the Inhibition came out at 6.19% in the assay on Staphylococcus aureus and 3.91% in the assay on Escherichia coli. `CN1C(=O)CN=C(c2ccccc2)c2cc(Cl)ccc21` [DIAZEPAM]: the Inhibition in the assay on Staphylococcus aureus stood at 9.71%; in the assay with Escherichia coli, 3.05%. The like results for `COc1cc(CNC(=O)CCCC/C=C\C(C)C)ccc1O` [ZUCAPSAICIN] were, in that order, 14.17% and 0%. The like results for `CC(=O)OCC[N+](C)(C)C.[Cl-]` [ACETYLCHOLINE CHLORIDE] were, in that order, 11.31% and 4.11%. In the case of `O=C1CN=C(c2ccccc2)c2cc([N+](=O)[O-])ccc2N1` [NITRAZEPAM], the figures for the Inhibition in the assay on Staphylococcus aureus and in the assay with Escherichia coli were 7.65% and 5.89%, respectively. Take `Br.CN1[C@@H]2CC(OC(=O)[C@H](CO)c3ccccc3)C[C@H]1[C@@H]1O[C@@H]12.O.O.O` (stereo partly drawn): in the assay on Staphylococcus aureus, the Inhibition is 15.22%. As to `CC(=O)OC1C([N+]2(C)CCCCC2)C[C@H]2C3CC[C@H]4C[C@H](OC(C)=O)C([N+]5(C)CCCCC5)CC4(C)[C@H]3CCC12C.[Br-].[Br-]` (stereo partly drawn), the values for the Inhibition in the assay with Staphylococcus aureus and in the assay on Escherichia coli were 8.65% and 6.22%, respectively. Consider `CNC1=Nc2ccc(Cl)cc2C(c2ccccc2)=[N+]([O-])C1` [CHLORDIAZEPOXIDE], for which the results for the Inhibition in the assay on Staphylococcus aureus and in the assay on Escherichia coli were 15.47% and 3.48%, respectively.

For `COc1ccc2[nH]cc(CCN)c2c1` [5-METHOXYTRYPTAMINE], the results for the Inhibition in the assay with Staphylococcus aureus and with Escherichia coli were 3.43% and -0.18%, respectively. The like results for `c1cncc([C@@H]2CCCN2)c1` [NORNICOTINE] were, in that order, 12.8% and -3.23%. Consider `C[N+]1(C)CCC(OC(=O)C(O)(c2ccccc2)C2CCCC2)C1.[Br-]` (stereo not drawn) [GLYCOPYRRONIUM BROMIDE], for which the Inhibition with Staphylococcus aureus is 11.8%.

With `COc1ccc(CCN)cc1OC`, the Inhibition in the assay with Staphylococcus aureus is 8.89%; in the assay on Escherichia coli, -3.33%. Turning to `CC(C)NCC(O)COc1cccc2[nH]ccc12` (stereo not drawn) [PINDOLOL], the Inhibition in the assay on Staphylococcus aureus is listed as 7.44%; in the assay with Escherichia coli, 5.35%. For the compound `Cl.NCCc1ccc(O)c(O)c1` [DOPAMINE HYDROCHLORIDE], the Inhibition with Staphylococcus aureus is recorded as 8.23%; in the assay with Escherichia coli it was -5.62%.

As to `CN1C(=O)CN=C(c2ccccc2)c2cc([N+](=O)[O-])ccc21` [NIMETAZEPAM], the Inhibition was found to be 10.78% in the assay with Staphylococcus aureus and 1.04% in the assay on Escherichia coli. On to `NCCc1ccccn1`, for which the figures for the Inhibition in the assay with Staphylococcus aureus and in the assay on Escherichia coli were 1.79% and 8.78%, respectively. `Br.COc1ccc2c3c1O[C@H]1C[C@@H](O)C=C[C@@]31CCN(C)C2` [GALANTAMINE HYDROBROMIDE]: the Inhibition with Staphylococcus aureus stood at 13.66%; with Escherichia coli, 3.62%. In the case of `O=C(O)CCCc1ccc(N(CCCl)CCCl)cc1` [CHLORAMBUCIL], the figures for the Inhibition with Staphylococcus aureus and in the assay on Escherichia coli were 7.69% and 8.33%, respectively.

In the case of `CNCC(O)c1ccc(O)cc1` (stereo not drawn) [OXEDRINE], the Inhibition in the assay on Staphylococcus aureus was -16.09%; with Escherichia coli, 6.6%. As for `C[C@H](CCC(=O)O)[C@H]1CC[C@H]2[C@@H]3C(=O)C[C@@H]4CC(=O)CC[C@]4(C)[C@H]3CC(=O)[C@]12C` [DEHYDROCHOLIC ACID], the Inhibition with Staphylococcus aureus came out at 8.43%; in the assay on Escherichia coli, 9.29%. For the compound `CCN(C(C)=O)c1cccc(-c2ccnc3c(C#N)cnn23)c1` [ZALEPLON], the Inhibition with Staphylococcus aureus came to 2.73%; with Escherichia coli, 4.96%. With `Oc1ncnc2[nH]ncc12` [ALLOPURINOL], the Inhibition stood at 15.53% with Staphylococcus aureus and 6.23% with Escherichia coli. Regarding `Brc1c(NC2=NCCN2)ccc2nccnc12` [BRIMONIDINE], the Inhibition in the assay with Staphylococcus aureus is 7.02%; in the assay on Escherichia coli it was -2.73%. The like results for `CN1[C@@H]2CC[C@H]1C[C@@H](OC(=O)c1c[nH]c3ccccc13)C2.Cl` were, in that order, 18.1% and -3.68%. Regarding `CCN(CC)CCOC(=O)C(O)(c1ccccc1)c1ccccc1.Cl`, the Inhibition in the assay on Staphylococcus aureus is 13%; in the assay on Escherichia coli it was -0.91%. Turning to `Cl.FC(F)(F)c1cccc(N2CCNCC2)c1` [N- (3-TRIFLUOROMETHYLPHENYL)PIPERAZINE HYDROCHLORIDE (TFMPP)], the Inhibition in the assay on Staphylococcus aureus is recorded as -3.1%; with Escherichia coli, 6.36%.

For the compound `C#C[C@]1(O)CC[C@H]2[C@@H]3CCC4=CC(=O)CC[C@@H]4[C@H]3CC[C@@]21C` [NORETHINDRONE], the values for the Inhibition with Staphylococcus aureus and in the assay on Escherichia coli were -0.74% and 4.04%, respectively. Take `C[C@]12CCC(=O)C=C1CC[C@@H]1[C@@H]2CC[C@@]2(C)[C@H]1CC[C@]2(C)O` [METHYLTESTOSTERONE]: the Inhibition in the assay on Staphylococcus aureus is recorded as 7.28%; in the assay with Escherichia coli, 3.56%. Regarding `C=C(C)[C@@H]1[C@H]2OC(=O)[C@@H]1[C@]1(O)C[C@H]3O[C@]34C(=O)O[C@H]2[C@]14C.CC(C)(O)[C@@H]1[C@H]2OC(=O)[C@@H]1[C@]1(O)C[C@H]3O[C@]34C(=O)O[C@H]2[C@]14C`, the results for the Inhibition in the assay on Staphylococcus aureus and in the assay with Escherichia coli were 10.5% and 5.19%, respectively. For the compound `Br.COc1ccc2c(c1)[C@]13CCCC[C@@H]1[C@H](C2)N(C)CC3.O` [DEXTROMETHORPHAN HYDROBROMIDE], the Inhibition in the assay with Staphylococcus aureus is listed as 17.11%; in the assay on Escherichia coli, 4.79%. As to `Cl.O=C1CC2(CCCC2)CC(=O)N1CCCCN1CCN(c2ncccn2)CC1` [BUSPIRONE HYDROCHLORIDE], the results for the Inhibition with Staphylococcus aureus and in the assay with Escherichia coli were 17.44% and 4.5%, respectively.

Consider `COc1cc(-c2ccc(=O)[nH]n2)ccc1OC(F)F` [ZARDAVERINE], for which the results for the Inhibition with Staphylococcus aureus and in the assay with Escherichia coli were 7.7% and -1.99%, respectively. As to `CC[C@@H]1/C=C/C=C/C[C@H](C)[C@@H](O)[C@](C)(O)C(=O)[C@H](C)[C@@H](O)[C@H](C)C(=O)[C@H](C)[C@@H](O)[C@H](C)/C=C/C(=O)O[C@H]2[C@@H](C)[C@@H](CC1)O[C@@]1(CC[C@@H](C)[C@@H](C[C@H](C)O)O1)[C@@H]2C`, the Inhibition was 9.12% in the assay on Staphylococcus aureus and 0.23% with Escherichia coli.

On to `C=C1C[C@@H]2[C@H](CC[C@]3(C)C(=O)CC[C@@H]23)[C@@]2(C)C=CC(=O)C=C12` [EXEMESTANE], for which the Inhibition was 13.66% in the assay with Staphylococcus aureus and -6.95% with Escherichia coli.

`CC[N+](C)(C)c1cccc(O)c1.[Cl-]` [EDROPHONIUM CHLORIDE]: the Inhibition in the assay with Staphylococcus aureus is listed as 15.74%; with Escherichia coli, 2.93%.

Regarding `Fc1ccc([C@@H]2CCNC[C@H]2COc2ccc3c(c2)OCO3)cc1.O=C(O)/C=C\C(=O)O`, the Inhibition in the assay with Staphylococcus aureus is listed as 0.49%; in the assay with Escherichia coli it was 6.75%. Consider `Cl.c1ccc2c(CC3=NCCN3)cccc2c1` [NAPHAZOLINE HYDROCHLORIDE], for which the Inhibition was determined as 21.19% in the assay on Staphylococcus aureus and 2.28% with Escherichia coli. The like results for `C[C@H](CCC(=O)O)[C@H]1CC[C@H]2[C@@H]3[C@@H](O)C[C@@H]4C[C@H](O)CC[C@]4(C)[C@H]3CC[C@]12C` [URSODIOL] were, in that order, 5.15% and 2.26%. As to `Cl.O.Oc1ccc2c3c1O[C@H]1c4[nH]c5ccccc5c4C[C@@]4(O)C(C2)N(CC2CC2)CC[C@]314`, the results for the Inhibition in the assay with Staphylococcus aureus and with Escherichia coli were -20.11% and 6.59%, respectively. On to `C=C(C)CN1CC[C@]23c4c5ccc(O)c4O[C@H]2c2[nH]c4ccccc4c2C[C@@]3(O)C1C5.Cl.O`, for which the Inhibition with Staphylococcus aureus is listed as 1.35%; with Escherichia coli it was 1.94%.

In the case of `Cl.Oc1ccc2c3c1OC1C(O)CC[C@@]4(O)[C@@H](C2)N(CC2CCC2)CC[C@]314` (stereo partly drawn), the Inhibition in the assay with Staphylococcus aureus is 18.7%; in the assay with Escherichia coli, -2.31%. The like results for `Nc1nc(F)nc2c1ncn2[C@@H]1O[C@H](CO)[C@@H](O)[C@@H]1O` [FLUDARABINE] were, in that order, 11.26% and 42.2%. The like results for `c1ccc2c(c1)Nc1ccccc1S2` [PHENOTHIAZINE] were, in that order, -22.92% and 9.21%. As to `CNCCC(Oc1ccc(C(F)(F)F)cc1)c1ccccc1.Cl` (stereo not drawn) [FLUOXETINE HYDROCHLORIDE], the Inhibition is reported as 15.46% with Staphylococcus aureus and 2.53% in the assay on Escherichia coli. As for `Cl.NCC(O)c1ccc(O)c(O)c1` (stereo not drawn), the Inhibition in the assay on Staphylococcus aureus is listed as 10.44%; in the assay with Escherichia coli it was 0.24%.

Take `C[N+]1(C)CCN(c2ccccc2)CC1.[I-]` [DIMETHYLPHENYLPIPERAZINIUM IODIDE]: the Inhibition was determined as 11.69% in the assay on Staphylococcus aureus and 3.59% with Escherichia coli. `Br.Br.CN1CC[C@]2(c3cccc(O)c3)Cc3nc4ccccc4cc3C[C@H]2C1.O`: the Inhibition in the assay with Staphylococcus aureus stood at 5.38%; in the assay on Escherichia coli it was 1.66%.

In the case of `NC(=O)OCCCc1ccccc1` [PHENPROBAMATE], the Inhibition with Staphylococcus aureus was determined as 11.43%; with Escherichia coli, 2.85%.

With `C[C@]12CC[C@H](O)CC1=CC[C@@H]1[C@@H]2CC[C@@]2(C)[C@H]1CC[C@]2(C)O` [METHANDRIOL], the Inhibition with Staphylococcus aureus was 0.46%; with Escherichia coli, 5.99%.

As for `COc1ccc(C(CN(C)C)C2(O)CCCCC2)cc1.Cl` (stereo not drawn) [VENLAFAXINE HYDROCHLORIDE], the figures for the Inhibition with Staphylococcus aureus and in the assay with Escherichia coli were 5.17% and 7.16%, respectively. For the compound `C[C@]12CC[C@H](O)CC1=CC[C@@H]1[C@@H]2CC[C@]2(C)C(=O)CC[C@@H]12` [PRASTERONE], the Inhibition with Staphylococcus aureus is given as 13.56%; with Escherichia coli it was 2.6%.

Turning to `Cc1cc(NS(=O)(=O)c2ccc(N)cc2)no1` [SULFAMETHOXAZOLE], the Inhibition with Staphylococcus aureus is reported as -14.52%; in the assay with Escherichia coli, 28.59%. Consider `C[C@]12CC[C@H]3[C@@H](CCC4=CC(=O)CC[C@@]43C)[C@@H]1CC[C@@H]2O` [TESTOSTERONE], for which the Inhibition is -3.69% with Staphylococcus aureus and -8.96% with Escherichia coli. On to `CN1[C@@H](CC(=O)c2ccccc2)CCC[C@H]1C[C@H](O)c1ccccc1.Cl` [LOBELINE HYDROCHLORIDE], for which the Inhibition in the assay on Staphylococcus aureus is given as 13.97%; in the assay on Escherichia coli, -0.94%. As for `O=C(O)C(Cl)Cl` [DICHLOROACETIC ACID], the figures for the Inhibition with Staphylococcus aureus and in the assay on Escherichia coli were 11.87% and 3.62%, respectively. The like results for `Cc1c(O)c(=O)ccn1C` [DEFERIPRONE] were, in that order, 9.56% and -6.38%. Turning to `CN[C@@H]1C[C@@H](c2ccc(Cl)c(Cl)c2)c2ccccc21.Cl` [INDATRALINE HYDROCHLORIDE], the results for the Inhibition with Staphylococcus aureus and with Escherichia coli were -18.12% and 7.7%, respectively. As for `C[N+]1(C)CCCC(OC(=O)C(O)(c2ccccc2)c2ccccc2)C1.[Br-]` (stereo not drawn) [MEPENZOLATE BROMIDE], the Inhibition with Staphylococcus aureus stood at 1.79%; in the assay on Escherichia coli, 3.23%.

As for `NC(=O)C[S+]([O-])C(c1ccccc1)c1ccccc1` (stereo not drawn) [MODAFINIL], the Inhibition with Staphylococcus aureus is 3.29%; with Escherichia coli it was 4.2%.

Consider `CN(C)C(=O)C(CCN1CCC(O)(c2ccc(Cl)cc2)CC1)(c1ccccc1)c1ccccc1.Cl` [LOPERAMIDE HYDROCHLORIDE], for which the Inhibition with Staphylococcus aureus is listed as 6.46%; in the assay on Escherichia coli, 2.77%.
